Measured values: PubChem BioAssay

These compounds were tested against Concanavalin-A (Canavalia ensiformis) (UniProt P02866) (assay: ConA small-molecule binders, primary screen, artefact control for SMM control protein annotation, biochemical, small-molecule microarray, Alexa647 label, 635 nm (AID 1127;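 further: z combines 667 nm emission intensity with signal-to-noise across three replicate slides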)). Settings: ConA-A647 binding fluorescence, higher = more signal.
Concanavalin-A (Canavalia ensiformis), sequence (P02866 whole entry, looked up): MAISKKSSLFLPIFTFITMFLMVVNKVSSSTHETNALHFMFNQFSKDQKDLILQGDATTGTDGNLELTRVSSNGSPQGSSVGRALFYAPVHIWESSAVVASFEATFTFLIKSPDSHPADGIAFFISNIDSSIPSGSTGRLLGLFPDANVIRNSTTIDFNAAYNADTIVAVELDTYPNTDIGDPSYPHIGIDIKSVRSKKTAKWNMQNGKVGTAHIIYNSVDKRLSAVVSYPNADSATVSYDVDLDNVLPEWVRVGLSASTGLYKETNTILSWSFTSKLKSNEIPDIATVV

SMILES | composite z-score
CN(C)CCCC[C@@H]1NC(=O)[C@H]2C[C@@H](C(=O)NCc3ccc(F)cc3)[C@@H](c3ccc(O)cc3)N2C1=O | 1.15
COC(=O)[C@@]1(Cc2ccc(F)cc2)[C@H]2c3cc(C(=O)N(C)C)n(CCO)c3C[C@H]2CN1C(=O)c1ccccc1 | -0.0249
C=C(/C(=C/C[C@@H](OC(C)=O)c1ccccc1OCCO)c1cc(C(=O)OC)ccc1OC)C(C)C | 1.02
CCCCN1CC=CC23O[C@@H]4/C=C\CCC(C)OC(=O)C4[C@H]2C(=O)N(C(C)CO)[C@@H]3C1=O (stereo partly drawn) | -0.59
NCCCC[C@@H]1NC(=O)[C@H]2C[C@@H](C(=O)NCc3ccc(F)cc3)[C@@H](c3cccc(OCCO)c3)N2C1=O | 0.701
COc1cccc(C[C@H]2C[C@@H](CO[Si](C(C)C)(C(C)C)C(C)C)N3C(=O)[C@@]4(C(C)=O)O[C@@]23[C@@H]2C(=O)N(C)C(=O)[C@@H]24)c1 | 0.117
CC#CCO[Si](C#CCCCCCC)(C(C)C)C(C)C | -2.41
O=C1NC(=O)C2C1C=CC(C(O)c1ccc(F)cc1)N2Nc1ccccn1 (stereo not drawn) | 0.356
